Hits are enriched below; roughly 3.3% of the tested compounds scored in any of these assays.
RE007 growth inh – qHTS Assay for Inhibitors of the HIV-1 protein Vpr | S. pombe RE007 Vpr strain, BacTiter-Glo ATP luminescence, 24 h | Potency, µM (series often up to 92.2 µM), actives largely listed as inhibitors | 0.21% of 360,000 active | AID 651644, 2012; active means well fitted falling curve with a large enough effect; inconclusive means small, poorly fitted or top-dose-only effect; inactive means no such curve, though single readings can be large or run the other way; further: nearly all actives have a fitted effect of over 50% in size
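Fission yeast RE007 carrying one integrated HIV-1 vpr copy, seeded at OD 0.01 in PMG+AL medium with 23 nL pinned compound. Grown 24 h at 30 degrees; viability read by BacTiter-Glo luminescence after 5 min.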
FBPA Giardia inh – qHTS Assay for Inhibitors of Fructose-1,6-bisphosphate Aldolase from Giardia Lamblia | Potency, µM (highest dose often 59.6 µM), usual class: inhibitors | purified Giardia FBPA | AID 2451, 2010 | A8B2U2 | 0.71% of 290,000 active; further: nearly all actives have a fitted effect of over 55% in size
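40 nM FBPA preincubated 10 min at RT with compound (up to 57.5 uM final), then substrate plus GAPDH/TPI/NAD/arsenate coupling and diaphorase/resazurin added. Fluorescence read after 20 min at RT, 525/598 nm.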
Sm TGR inh – qHTS Assay for the Inhibitors of Schistosoma Mansoni Peroxiredoxins | purified TGR, DTNB reduction, TNB absorbance 405 nm | Potency, µM (doses to about 114 µM), hits mostly inhibitors | 3% of 360,000 active | AID 485364, 2010; further: nearly all actives have a fitted effect of over 60% in size
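TGR 20 nM + NADPH 100 uM (dispensed conc.), cpd preinc 15 min RT; start with NADPH (500 uM addition) then DTNB (15 mM addition). Kinetic TNB absorbance, 405 nm filter. Four-parameter Hill fit across titration.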
LmPK inhibitor – qHTS Assay for Inhibitors of Leishmania Mexicana Pyruvate Kinase (LmPK); Q27686; purified LmPK, Kinase-Glo ATP luminescence, 1 h; Potency, µM (top dose mostly 57.5 µM), hits mostly inhibitors; 0.37% of 290,000 active; AID 1721, 2009
Target sequence (Q27686 whole entry, looked up): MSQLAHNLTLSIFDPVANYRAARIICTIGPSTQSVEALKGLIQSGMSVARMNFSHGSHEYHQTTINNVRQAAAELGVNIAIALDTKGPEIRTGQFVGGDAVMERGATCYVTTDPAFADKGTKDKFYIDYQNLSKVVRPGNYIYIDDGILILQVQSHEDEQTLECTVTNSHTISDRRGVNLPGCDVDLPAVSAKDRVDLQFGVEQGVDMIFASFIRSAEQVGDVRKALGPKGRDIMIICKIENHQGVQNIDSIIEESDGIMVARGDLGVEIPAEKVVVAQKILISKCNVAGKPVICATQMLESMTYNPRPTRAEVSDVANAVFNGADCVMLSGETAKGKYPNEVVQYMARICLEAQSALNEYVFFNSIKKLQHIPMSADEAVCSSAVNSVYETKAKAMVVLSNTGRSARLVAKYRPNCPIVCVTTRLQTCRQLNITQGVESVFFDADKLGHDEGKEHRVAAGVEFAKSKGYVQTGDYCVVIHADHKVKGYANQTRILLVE
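Screened at intermediate enzyme activity to detect both inhibitors and activators: LmPK at 0.1 nM, with a 0.5 nM enzyme column as activation reference. PEP 0.5 mM, ADP 0.1 mM; ATP detected by luminescence after 1 h.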
Tb PYK inh – qHTS of Trypanosoma Brucei Inhibitors. pyruvate kinase (Trypanosoma brucei), Q57TT1. TbPYK enzyme, Kinase-Glo Plus ATP luminescence, 45 min. Potency, µM (top dose mostly 76.8 µM), actives largely listed as inhibitors. 0.12% of 410,000 active. AID 624173, 2012; further: nearly all actives have a fitted effect of over 50% in size
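Readout: single end-point luminescence (Kinase-Glo Plus, 10 min). Reaction conditions were TbPYK/substrate plus 130 uM ADP, 45 min at RT, pH 7.2 TEA buffer. No-enzyme wells served as controls, and data were normalized before concentration-response fitting.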
A number is an active result; i = inactive; ? = inconclusive; nt = no result shown; [ ] = another dose, or the depositor's remark. Unless noted, the call rests on the fitted dose curve; in most records, active means well fitted curve in the direction sought with a large enough effect; inconclusive means small, poorly fitted or top-dose-only effect, or another doubt; inactive means no such curve, though single readings can be large; an effect the other way counts as inactive or inconclusive.

SMILES	RE007 growth inh	FBPA Giardia inh	Sm TGR inh	LmPK inhibitor	Tb PYK inh
O=C1C(=O)c2ccccc2C(O)=C1CCCCl	?	3.5µM	?	i	i
Cc1ccc(NCc2nnc(SCC(=O)NCc3ccco3)n2CC2CCCO2)c(C)c1 (configuration not stated)	i	i	i	i	i
Cc1ccc(-c2noc(CCC(=O)NCc3ccco3)n2)cc1	i	i	?	i	i
Cc1ccc2c(c1)Oc1ccc([N+](=O)[O-])cc1C(=O)N2	i	i	i	i	i
c1ccc(-c2ccc(C3=Nn4c(nnc4-c4cccs4)SC3)cc2)cc1	i	i	i	i	i
CC(=O)Nc1ccc(NC(=O)c2c(-c3ccccc3Cl)noc2C)c(C)c1	i	nt	i	i	i
COc1ccc(C(=O)O/N=C(\C)c2nccs2)cc1	i	i	i	7.9µM	?
COc1cccc(/C=N/n2c(-c3n[nH]c4c3CCC4)n[nH]c2=S)c1O	i	i	i	i	?
COc1ccc(C(=O)c2ccsc2N)cc1	i	i	13µM	i	i
O=[N+]([O-])c1cc(-c2ccc([As](=O)(O)O)cc2)ccc1[As](=O)(O)O	nt	i	8.9µM	i	nt
NCCSC1CC(=O)N(c2ccc(Cl)c(Cl)c2)C1=O (configuration not stated)	i	i	63µM	i	i
O=C1NCCCC2c3c(cc(Br)c(O)c3Br)OC12N1CCCCC1 (configuration not stated)	i	i	22µM	i	i
O=C(c1ccc(CS(=O)c2ccccc2Cl)o1)N1CCCCCC1 (configuration not stated)	i	nt	40µM	i	i
C=CCOc1ccc(C2C3=C(CCCC3=O)N(CC(=O)O)C3=C2C(=O)CCC3)cc1OCC	i	i	45µM	i	i
CCOC(=O)c1c(N)sc(C(=O)Nc2ccc3c(c2)OCO3)c1C	?	i	i	5µM	i
CC(C)(C)NC(=S)N/N=C\c1ccc(-c2ccc([N+](=O)[O-])cc2)o1	i	?	2.24µM	i	i
COC(=O)c1sc(NC(=O)c2ccco2)nc1C	i	i	i	i	i
C/C(=N/OC(=O)c1c(F)cccc1F)c1nccs1	i	i	i	13µM	i
O=C(C1CC(=O)N(c2ccc3c(c2)OCCO3)C1)N1CCN(Cc2ccccc2F)CC1 (configuration not stated)	i	nt	i	nt	i
COc1ccc(NC(=S)NC(NC(=O)CCl)C(Cl)(Cl)Cl)c([N+](=O)[O-])c1 (configuration not stated)	i	i	2.8µM	i	i
COc1cccc(NC(=O)c2ccccc2)c1	i	nt	i	nt	i
COc1cc(-c2noc(CCCC(=O)NCc3ccco3)n2)cc(OC)c1OC	i	i	44.7µM	i	i
COc1ccccc1CN1CCN(C(=O)COc2cccc(C)c2)CC1	i	?	i	i	i
CC(=O)c1c(C)[nH]c(C(=O)NCCc2cccc(C)c2)c1C	i	i	i	i	i
COc1cccc(C2NC(=O)NC(O)(C(F)(F)F)C2C(=O)c2cccnc2)c1OC (configuration not stated)	i	i	22.4µM	i	i
SMILES	RE007 growth inh	FBPA Giardia inh	Sm TGR inh	LmPK inhibitor	Tb PYK inh
NC(=O)N1CCC2(CC1)NC(=O)N(c1ccccc1)N2	i	i	i	i	i
O=C(CNC(=O)c1ccc(Cl)cc1)OCc1cc(=O)n2ccsc2n1	nt	nt	35µM	nt	i
Cc1ccc(S(=O)(=O)n2c(N)nc3ccccc32)cc1	i	i	i	i	i
CC(C)(C)c1ccc(/C=N/Nc2ccc(C(=O)O)cc2)cc1	?	i	i	i	i
COc1ccc([C@@H]2CC=C(C(=O)O)[C@H](c3ccccc3)N2S(=O)(=O)c2ccccc2C)cc1	i	nt	i	nt	i
NS(=O)(=O)c1ccc(NC(=O)NC2CCCCC2)cc1	i	i	i	i	i
COc1cc2c(cc1OC)[C@@H](Cc1ccc(OCCC#N)cc1)N(C)CC2	i	i	50µM	i	i
Cc1nnc(NC(=O)CN2CCN(Cc3c(Cl)cccc3Cl)CC2)s1	i	i	i	i	i
N#C/C(=C(/O)CCl)c1nc(-c2ccccc2)cs1	i	?	?	i	i
CCN1CCN(Cc2cc(C(C)(C)C)c(O)c(C(C)(C)C)c2)CC1	nt	?	2.8µM	i	nt
COc1ccccc1N1CCN(C2CC(=O)N(c3cccc(Br)c3)C2=O)CC1 (configuration not stated)	?	i	45µM	i	i
CC1=NN(c2ccc([N+](=O)[O-])cc2)C(=O)/C1=C\N(C)C	6.3µM	i	?	16µM	i
COC(=O)CCC(=O)OC1(C)C(=O)C2=CN(CC(C)C)C(c3ccc(OC)cc3)=CC2=C(Br)C1=O (configuration not stated)	nt	1µM	?	i[11.5 µM]	nt
NCc1oc(-c2ccccc2)cc1C(=O)O	i	i	45µM	i	i
COc1ccc2ccc3cccc[n+]3c2c1	i	nt	nt	nt	i
CC(Sc1nnc(-c2ccc(C(C)(C)C)cc2)n1C)C(N)=O (configuration not stated)	i	i	i	i	i
Oc1ccccc1Oc1ncc(Br)c(Cl)n1	i	i	35.5µM	i	i
CNC(=O)/C(C#N)=C/c1cccc(Oc2ccccc2)c1	18µM	i	i	i	i
Cc1ccc(S(=O)(=O)N2CCN(C(=O)c3cc(S(=O)(=O)N4CCOCC4)ccc3Cl)CC2)c(C)c1	i	nt	nt	nt	i
C/C(=N\OC(=O)c1ccc(F)cc1)c1nccs1	i	i	i	?	i
CC(=O)Cc1nsc(NC(=O)c2ccc(COc3ccccc3)o2)n1	i	i	45µM	i	i
O=c1[nH]c2ccc(Br)cc2c(-c2ccccc2)c1CN1CCOCC1	i	i	35µM	i	i
CCCOc1ccc(N2C(=O)CC(SCc3nc4ccccc4[nH]3)C2=O)cc1 (configuration not stated)	63µM	i	?	i	i
Cc1cc2c(cc1S(=O)(=O)CCC(=O)NCCc1ccccc1)OCC(=O)N2	i	i	i	i	i
COc1ccc(-c2nc3cnc(N4CCNCC4)nc3n(Cc3cccs3)c2=O)cc1	nt	i	nt	nt	nt
CC(=O)Oc1ccc(N2C(=O)C3C(C2=O)C2(C)C=CC3(C)O2)cc1 (configuration not stated)	nt	i	0.63µM	i	nt
CCOC(=O)C1CCN(S(=O)(=O)c2c(Cl)ccc3nonc23)CC1	nt	nt	0.89µM	i	nt
COc1ccc(C)cc1S(=O)(=O)Nc1cc(Cl)ccc1Cl	i	i	i	i	i
O=C(CCS(=O)(=O)c1nc(-c2cccs2)cc(C(F)(F)F)n1)Nc1cc(Br)ccc1O	nt	nt	18µM	nt	i

Source: PubChem (National Center for Advancing Translational Sciences (NCATS))
